About 83,000 compounds went through this panel and 20% of them were active in at least one assay; those are over-represented in the sample as a whole.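 Single-dose data. Exposure time 48 hours. Values below 10 considered active.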 The source made the active and inactive calls.
The compounds below were run on SK-MEL-5 melanoma (assay: NCI-60 one-dose screen, 48 h (100 = growth as untreated, 0 = no growth, -100 = all killed)). Conditions: 10 µM unless noted.
Experimental: Growth inhibition of the SK-MEL-5 human tumor cell line is measured as a screen for anti-cancer activity. Cells are grown in 96 well plates and exposed to the test compound for 48 hours. Compounds are tested at a single concentration, which is 10^-5 M for most compounds. The reported endpoint is percent growth (GI% or GIPRCNT), where numbers from 0 - 100% represent growth inhibition, and numbers from -100% - 0 represent cell death. For example, a value of 40 represents 60% growth inhibition. A value of 0 means no net growth occurred over the course of the experiment. A value of -40 indicates 40% of cells at the beginning of the experiment died by the end of the experiment. A value of -100 means all cells are dead at the end of the experiment.
NCI-60 Human Tumor Cell Lines Screen was performed using the standard one-dose NCI protocol, which is described in more detail at https://dtp.cancer.gov/discovery_development/nci-60/default.htm.
Compounds with GIPRCNT values below 10 were considered active. Activity score was based on GIPRCNT using the following formula: […]
Score is 0 for GIPRCNT values of 100 or above, 50 for GIPRCNT values of 0, and 100 for GIPRCNT values of -100.

Structure (SMILES)	growth
COc1cc(NC(=O)c2cc(O)c(CC=C(C)C)c(O)c2)cc2c1O[C@]1(C)CC[C@@H](O)C(C)(C)[C@H]1C2	-20.3% (active)
CCCCCCCC/C=C\CCCCCCCC(=O)Oc1cccc2cccnc12	102% (inactive)
Cc1[nH]c(-c2nc3ccccc3[nH]2)c(C)c1C(=O)N1CCOCC1	98.8% (inactive)
COc1cc2c(=O)n(CCCn3ccnc3)c3c4cc5c(cc4ccc3c2cc1OC)OCO5	-75.9% (active)
Cc1nc2ccccc2c(/C=C/c2ccc(Cl)cc2)c1C(=O)/C=C/c1ccc(Cl)cc1	-71.7% (active)
CCn1c(Sc2nnc(NC(C)=O)s2)nc2c1c(=O)n(C)c(=O)n2C	98.6% (inactive)
c1ccc2c(c1)nc(-n1ccnc1)c1nc3ccccc3n12	68.9% (inactive)
COc1ccc(-c2nc3ncccn3c2/C=C/C(=O)c2cc(OC)c(OC)c(OC)c2)cc1	-83.2% (active)
C=C(C)[C@@H]1CC[C@]2(CNCCO)CC[C@]3(C)[C@H](CC[C@@H]4[C@@]5(C)CCC(N)[C@@](C)(CO)[C@@H]5CC[C@]43C)[C@@H]12 (stereo not given in full)	-96.1% (active)
COc1cc(CNC(=O)/C=C/C=C/c2ccc3c(c2)OCO3)ccc1OCc1cn(-c2ccc(Cl)c(Cl)c2)nn1	-41.1% (active)
Cc1csc(NC(=O)c2sc3nc(-c4cccs4)ccc3c2N)n1	92.2% (inactive)
C=CC(=O)N[C@@H](Cc1ccc(-c2cc(Cl)cc(Cl)c2)cc1)[C@@H](O)[C@H](O)C(=O)O	99.3% (inactive)
O=c1[nH]c(=O)n(C2CC(O)C(CO)O2)cc1CO (stereo not given)	108% (inactive)
O=C(Nc1ccccn1)[C@H](O)[C@@H](O)C(=O)N1CCOCC1	99.3% (inactive)
CCc1c(C(=O)N[C@@H]2c3cc(Cl)ccc3CC[C@@H]2O)[nH]c(C)c1C(C)=O	45% (inactive)
CCCCn1c(=O)[nH]c(N)c(C(c2ccc(F)cc2)c2c(N)[nH]c(=O)n(CCCC)c2=O)c1=O	36.7% (inactive)
COc1ccc(Nc2ncc(Br)c(NCCCNC(=O)C3CCC3)n2)cc1	44.2% (inactive)
CCCCCOC(=O)c1cccc(NC(=O)CN(CC)CC)c1	105% (inactive)
CN1CCN(C2=C(Cl)C(=O)c3ccccc3C2=O)CC1	26.8% (inactive)
CN(C)CCC(O)(Cc1ccccc1)c1ccccc1 (stereo not given)	108% (inactive)

Structure (SMILES)	growth
N#Cc1c(NC(=O)c2ccccc2I)sc2c1CCCC2	19.2% (inactive)
CCN(CC)S(=O)(=O)c1ccc(O)c(NC(=O)c2[nH]c(C)c(C(C)=O)c2CCc2ccc(Cl)cc2)c1	-25% (active)
CNC(=O)c1cc(Oc2ccc3nc(Nc4cc(Cl)cc(Cl)c4)ccc3c2)ccn1	51.8% (inactive)
Cc1cc(-c2ccc(N(C)C)cc2)c2sc(=O)[nH]c2n1	33.3% (inactive)
O=S(=O)(NCCNc1cc(-c2c(-c3cccc(O)c3)nc3sccn23)ccn1)c1ccc(Br)cc1	25.2% (inactive)
CC(C)OCCCNCC(=O)Nc1ccc(S(=O)(=O)c2ccc(NC(=O)CNCCCOC(C)C)cc2)cc1	82.4% (inactive)
C=C(CNCCc1ccc(O)cc1)[C@@H]1CC[C@]2(COC3CCCCO3)CC[C@]3(C)[C@H](CC[C@@H]4[C@@]5(C)CCC(NCCO)C(C)(C)[C@@H]5CC[C@]43C)[C@@H]12 (stereo not given in full)	-95.4% (active)
Clc1ccc2c(NCCCN3CCN(c4nc(N5CCOCC5)nc5ccccc45)CC3)ccnc2c1	-96.8% (active)
CCOC(=O)c1cnn2c(-c3ccc(Cl)cc3)nc(NCc3ccccc3)nc12	86% (inactive)
CSc1ccc(Cl)c(C(=O)Nc2sccc2C(N)=O)c1	95% (inactive)
CCN(CC)N=Nc1nn(C(=O)Nc2ccc(Cc3ccccc3)cc2)c2ccc(Cl)cc12	56.6% (inactive)
Nc1nc(I)c2ncn(C3OC(CO)C(O)C3O)c2n1 (stereo not given)	102% (inactive)
CCOC(=O)C1C(=O)C=C(c2cnccn2)CC1c1ccc(OC)c(OC)c1 (stereo not given)	103% (inactive)
CC(C)n1nc(C#Cc2cccc3cc(-c4cccc(C(F)(F)F)c4)ncc23)c2c(N)ncnc21	85.1% (inactive)
COc1cc2c(cc1OC)-c1ccc3cc4c(cc3c1N(CCN1CCCC1)C2)OCO4	26.4% (inactive)
CCO/C=N/C1=C(C#N)C(c2ccc(OC)cc2)c2c(c3ccccc3n(C)c2=O)O1 (stereo not given)	102% (inactive)
CCN(CC)CCCC(C)NCc1ccccc1 (stereo not given)	108% (inactive)
CCN(CC)CCCNC(=O)c1ccc(N)cc1O	95.4% (inactive)
CS(=O)(=O)c1ccc(-c2nc3cc(Cl)ccc3n2CC(=O)NO)cc1	103% (inactive)
O=C1Nc2ccccc2/C1=N/N=C/c1ccsc1	101% (inactive)
